The source of these data is PubChem BioAssay (NCI).

This is part of a sample that, as a whole, favours compounds with a hit. Of some 83,000 tested, about 20% had one in any assay.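 Growth was measured after 48 h exposure to one concentration of compound in 96-well plates. Values under 10 count as active.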 Active and inactive are the calls of the source.

The subject of the experiment is HT29 colon. Put plainly: NCI-60 one-dose screen, 48 h (100 = growth as untreated, 0 = no growth, -100 = all killed). To be noted: 10 µM. How it is done: Growth inhibition of the HT29 human tumor cell line is measured as a screen for anti-cancer activity. Cells are grown in 96 well plates and exposed to the test compound for 48 hours. Compounds are tested at a single concentration, which is 10^-5 M for most compounds. The reported endpoint is percent growth (GI% or GIPRCNT), where numbers from 0 - 100% represent growth inhibition, and numbers from -100% - 0 represent cell death. For example, a value of 40 represents 60% growth inhibition. A value of 0 means no net growth occurred over the course of the experiment. A value of -40 indicates 40% of cells at the beginning of the experiment died by the end of the experiment. A value of -100 means all cells are dead at the end of the experiment.
NCI-60 Human Tumor Cell Lines Screen was performed using the standard one-dose NCI protocol, which is described in more detail at https://dtp.cancer.gov/discovery_development/nci-60/default.htm.
Compounds with GIPRCNT values below 10 were considered active. Activity score was based on GIPRCNT using the following formula: […]
Score is 0 for GIPRCNT values of 100 or above, 50 for GIPRCNT values of 0, and 100 for GIPRCNT values of -100.
Turning to `COc1ccc(C(=O)COc2ccc(NC(=O)Nc3ccccc3)cc2)cc1`, the growth was 103% (inactive). As for `C#C[C@]1(O)CC[C@H]2[C@@H]3CC=C4c5sc(Nc6ccc(N(C)C)cc6)nc5CC[C@]4(C)[C@H]3CC[C@@]21C`, the figure is -53.5% (active); as for `Cc1ccc2sc3c(c2c1)Oc1nc[nH]c(=O)c1C3c1cccc(F)c1` (stereo not given), 103% (inactive); as for `CCOC(=O)C1=C(N)N(c2ccc(C)cc2)C2=C(C(=O)CC(C)(C)C2)C1c1ccccc1Br` (stereo not given), 62.5% (inactive). The result for `Cc1ccc(-c2nc(C#N)c(S(=O)(=O)N3CCN(S(C)(=O)=O)CC3)o2)cc1` reads -6.5% (active); that for `COc1ccc(C2c3sc4ccc(C)cc4c3Oc3nc(N)nc(N)c32)cc1` (stereo not given), 99.1% (inactive). Take `Cn1cc(-c2cc3nc(-c4c[nH]c5ccccc45)cc(N)n3n2)c2cc(Cl)ccc21`: the growth was -69.3% (active). As for `COc1cc2oc(-c3cccc(C(=O)Nc4ccc(Cl)cc4)c3)cc(=O)c2c(OCCN)c1OC`, the figure is -91.2% (active); as for `O=C1NC2C=CC=CC2/C1=C1/SC(=S)N(C2CC(=O)N(c3ccc(Br)cc3)C2=O)C1=O` (stereo not given), 98.1% (inactive); as for `Fc1ccc(/C=C/c2nc3ccccc3n3c(-c4ccc(Cl)cc4)nnc23)cc1`, 59.5% (inactive). The result for `Cn1cc(-c2nc(N)nnc2-c2c[nH]c3ccccc23)c2cc(Br)cnc21` reads -27.2% (active); that for `CC(C)(C)c1cc(/C=C2\S/C(=N/c3ncn[nH]3)NC2=O)cc(C(C)(C)C)c1O`, 10.7% (inactive). As for `COc1ccc(OC)c(-n2cc(C#N)c(N)c2C(=O)c2ccc(Cl)cc2Cl)c1`, the figure is 4.43% (active); as for `Cc1cc(N=C2NC(=O)S/C2=C\c2ccc(F)cc2)n[nH]1`, 6.68% (active).

Take `O=C(CN1CCN(c2ncnc3c2cnn3-c2ccccc2)CC1)Nc1ccc(Br)cc1`: the growth was 73.3% (inactive). The result for `CC1(C)CC[C@]2(C(=O)O)CC[C@]3(C)C(=CCC4[C@@]5(C)C[C@@H](O)[C@@H]6OC(c7cccc(F)c7)OC[C@@]6(C)C5CC[C@]43C)C2C1` (stereo not given in full) reads 28.1% (inactive); that for `COc1ccc(-n2c(SCC(=O)NNS(=O)(=O)c3ccccc3)nc3ccc(Cl)cc3c2=O)cc1`, 114% (inactive). The result for `O=C1S/C(=C\c2ccc([N+](=O)[O-])cc2)C(=O)N1CCN1CCCCC1` reads 121% (inactive); that for `Cc1ccc2c(c1)C(=O)/C(=C/c1ccc([N+](=O)[O-])cc1)S2`, 79.1% (inactive); that for `Cc1ccc(COc2ccc(NC(=O)Nc3ccc(Cl)c(C(F)(F)F)c3)cc2)cc1`, 80.6% (inactive). The result for `COc1ccc2[nH]cc(-c3nc(N)nnc3-c3cn(C)c4ncc(Br)cc34)c2c1` reads -27.1% (active); that for `COc1ccc(C2c3sc4ccc(C)cc4c3Oc3nc[nH]c(=O)c32)cc1` (stereo not given), 112% (inactive); that for `COc1cc2oc(-c3cccc(C(=O)Nc4ccc(Cl)cc4)c3)cc(=O)c2c(OCCNC(=O)[C@@H](N)CO)c1OC`, 37.3% (inactive).

Consider `C#C[C@]1(O)CC[C@H]2[C@@H]3CC=C4c5sc(Nc6cc(C)cc(C)n6)nc5CC[C@]4(C)[C@H]3CC[C@@]21C`, for which the growth is -74.2% (active).

As to `O=C(CSc1nc2ccccc2c(=O)n1-c1ccc(Cl)cc1)Nc1ccc(-c2nc3ccccc3[nH]2)cc1`, the growth is -38.9% (active). The result for `COc1cc(C2CC(c3ccccc3)=Nc3c(N)nc(N)nc3N2)ccc1Oc1nc(NCCO)nc(N2CCOCC2)n1` (stereo not given) reads 112% (inactive). As for `Cc1ccc(S(=O)(=O)N2CCN(S(=O)(=O)c3oc(-c4ccccc4)nc3C#N)CC2)cc1`, the figure is 80.2% (inactive); as for `O=C(Nc1ccc(Oc2ncnc3scc(Nc4n[nH]c(=S)s4)c23)cc1)C1(C(=O)Nc2cccc(C(F)(F)F)c2)CC1`, 112% (inactive).

Turning to `CCOc1ccc(/C=N/NC(=O)Cn2nc(Cc3ccc(OC)cc3)c3onc(C)c3c2=O)cc1`, the growth is 16.6% (inactive). For the molecule `Cc1ccc2c(c1)C(=O)/C(=C/c1c[nH]c3ccccc13)S2`, the growth was 55.6% (inactive). The result for `Cc1cc(N=C2NC(=O)/C(=C/c3cc(C(C)(C)C)c(O)c(C(C)(C)C)c3)S2)n[nH]1` reads 9.22% (active); that for `COc1ccccc1-n1cc(C#N)c(N)c1C(=O)c1ccc(Cl)cc1Cl`, -14.7% (active).

Regarding `CCOC(=O)c1ccc(NC(=O)CSC(CC(=O)c2sc(Nc3ccccn3)nc2C)c2ccccc2F)cc1` (stereo not given), the growth was -28.3% (active). The result for `COc1ccc(Cc2nn(CC(=O)N/N=C/c3ccc(Br)cc3)c(=O)c3c(C)noc23)cc1` reads 63.4% (inactive). The result for `Fc1ccc(-c2csc(Nc3cccc(Nc4nc(-c5ccc(F)cc5)cs4)c3)n2)cc1` reads 62.3% (inactive). The result for `Cn1cc(-c2nnc(N)nc2-c2c[nH]c3ccccc23)c2cc(Br)cnc21` reads 35.6% (inactive). Consider `O=C(CC(=O)Nc1ccc(Oc2ncnc3scc(Nc4n[nH]c(=S)s4)c23)cc1)Nc1ccc(Br)cc1`, for which the growth is 112% (inactive). As for `COc1ccc(Cn2cc(C#N)c(N)c2C(C)=O)c(OC)c1`, the figure is 117% (inactive). In the case of `O=C(CN1CCN(c2ncnc3c2cnn3-c2ccccc2)CC1)Nc1ccc(Cl)cc1`, the growth is 63.4% (inactive).

Take `O=C(c1ccc(F)cc1)C(c1c[nH]c2ccccc12)c1c[nH]c2ccccc12`: the growth was 30.8% (inactive).
